Compound activity: PubChem BioAssay, several laboratories
NTR1 ag: NTR1 (human) agonism | P30989 | NTR1-U2OS beta-arrestin-GFP spot imaging, agonist mode | actives 0.17% (n = 330,000) | AID 493036 | activation, % at 20 µM;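 active = activation at or above 40% of the spot to cytoplasm intensity ratio, with at least 20 cells analyzed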;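 note: 0% = DMSO without peptide and 100% = 100 nM NTR1 peptide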
Target sequence (P30989 whole entry, looked up): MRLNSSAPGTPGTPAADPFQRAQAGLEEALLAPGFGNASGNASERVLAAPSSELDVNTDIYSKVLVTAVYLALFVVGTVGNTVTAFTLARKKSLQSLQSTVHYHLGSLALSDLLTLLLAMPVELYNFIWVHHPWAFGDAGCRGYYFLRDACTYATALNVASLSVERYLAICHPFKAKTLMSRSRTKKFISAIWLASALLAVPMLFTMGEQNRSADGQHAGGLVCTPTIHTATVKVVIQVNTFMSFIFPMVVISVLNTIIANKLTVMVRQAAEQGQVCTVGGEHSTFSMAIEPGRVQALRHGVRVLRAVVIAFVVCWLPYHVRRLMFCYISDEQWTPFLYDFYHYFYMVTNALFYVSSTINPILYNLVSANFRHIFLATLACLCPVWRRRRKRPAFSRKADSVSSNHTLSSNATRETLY
GRK2 aptamer HTS: human GRK2 inhibition via aptamer displacement | P25098 | actives 0.59% (n = 330,000) | inhibition of aptamer binding, % at 10 µM | bead flow cytometry, FAM-aptamer displacement from GRK2;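 active = inhibition of aptamer binding above 40%, roughly 3 SD of noise, on plates passing a quality check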;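 note: median bead fluorescence of bound FAM aptamer so fluorescent compounds give negative values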
MIN6 prolif: inducers of beta-cell replication in MIN6 cells | MIN6 cells proliferation, ATPlite luminescence, 48 h; cells starved in 0.2% serum; 100% = growth in 10% serum | proliferation, % at 10 µM | actives 0.29% (n = 330,000) | AID 2380;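 active = compounds whose signal lies at least 3.5 SD above the mean of all wells on their plate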;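 note: 0% = DMSO-treated cells in low-serum medium and 100% = 10% serum control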
Platelet DG rel: modulates dense granule release in human platelets. human platelet-rich plasma, SFLLRN dense granule ATP release, luminescence. inhibition, %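 (compounds screened at 7.5 µM in platelet-rich plasma)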. actives 0.22% (n = 300,000). AID 1663;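 active = mean replicate score, as percent of positive control, at or above 50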
GRK2 inh confirm: human GRK2 inhibition confirmation, cherry pick 1; shares compounds with GRK2 aptamer HTS; aptamer displacement, % at 10 µM; actives 4% (n = 2,000); bead-bound GRK2, FAM-aptamer displacement, flow cytometry;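 active = aptamer displacement above 40%, near three times the noise of non-fluorescent compounds, on plates passing quality checks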;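 note: negative values mostly reflect intrinsic compound fluorescence rather than true enhancement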
Aptamer quench 1: counter-screen for GRK2 aptamer inhibitors: fluorescent aptamer quenchers. shares compounds with GRK2 aptamer HTS. 110 tested, under 10 active. Fluorescent RNA aptamer beads, quenching, flow cytometry; hits give high values. fluorescence change (kMESF span), kMESF (no concentration beside the values);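 active = compounds whose bead fluorescence drops by more than 37 kMESF across the dose range, marking them as dye quenchers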
Aptamer quench SP: counter-screen for GRK2 aptamer inhibitors: fluorescent aptamer quenchers. 2,000 tested, under 10 active. AID 504580. fluorescence response (% of DMSO), % at 10 µM. Carboxyfluorescein RNA aptamer on beads, flow cytometry quenching; hits give low values. shares compounds with GRK2 aptamer HTS;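 active = compounds that quench the bead-bound fluorescent RNA probe, cutting fluorescence to under half of the solvent control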;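 note: counterscreen run without GRK2 so only probe quenching by compound is measured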
GRK2 confirm 2: human GRK2 inhibition confirmation, cherry pick 2; shares compounds with GRK2 aptamer HTS; bead-bound GRK2, FAM-aptamer displacement, flow cytometry; inhibition of aptamer binding, % at 10 µM; 360 tested, under 10 active; AID 504782;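 active = inhibition of aptamer binding above 40%, about triple the noise seen with nonglowing compounds, on plates passing quality control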;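 note: negative values mostly come from compounds that fluoresce themselves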
FAM quench SP: counter-screen for GRK2 binding hits: quenchers of fluorescent RNA aptamer | 360 tested, under 10 active | shares compounds with GRK2 aptamer HTS | carboxyfluorescein RNA aptamer beads, flow cytometry quenching; hits give low values | fluorescence response vs DMSO, % at 10 µM | AID 588494;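 active = response vs DMSO under 50%, meaning signal dropped by over half, treated as fluorescence quencher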;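 note: labelled aptamer on streptavidin beads without GRK2 as a quench counter-screen; 100% = bead fluorescence of DMSO wells and lower means quenching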
Active calls of the source: *; i = inactive; nt = no result shown. Hits are enriched below; roughly 1.2% of the tested compounds scored in any of these assays.

SMILES	NTR1 ag	GRK2 aptamer HTS	MIN6 prolif	Platelet DG rel	GRK2 inh confirm	Aptamer quench SP	others
C=C(C)C(=O)Nc1cccc(C2=NOC3(C2)C[C@H](C(N)=O)N(C(=O)/C=C/C)C3)c1 (some centres not stated)	-3	70*	1	1	50*	88	Aptamer quench 1=-1.4
Cn1c(=O)oc2cc(S(=O)(=O)NCc3ccccn3)ccc21	0	52*	4	-1	3	100
CC1(C)Cc2c(sc3ncnc(NNC(=S)NCc4ccccc4)c23)CO1	3	91*	-1	-2	1	87
CC(=O)Nc1ccc(S(=O)(=O)NNC(=O)c2cccc(Cl)c2)cc1	0	92*	2	-7	-1	100
Cc1[nH]c2ccccc2c1/C=N/NS(=O)(=O)c1ccccc1	-1	0	-1	0	nt	nt
CC(NC(=O)c1ccncc1)C(c1cccs1)N1CCOCC1 (configuration not stated)	-1	0	0	-1	nt	nt
CC(C)=CC1C(C(=O)NCCc2ccccc2)C1(C)C (configuration not stated)	-2	0	1	-1	nt	nt
CN(CC(=O)Nc1cccc(S(=O)(=O)N2CCOCC2)c1)CC(=O)Nc1ccc(Cl)c(C(F)(F)F)c1	6	0	-7	-1	nt	nt
CCOC(CNc1ncnc2sc(-c3ccccc3)cc12)OCC	2	48*	-3	2	0	98
COc1cccc(-c2cc(C(=O)Nc3ccc(OC)c(OC)c3)no2)c1	1	98*	1	-5	3	99
Cc1ccc(C(=O)c2nc3c(n2O)CCCC3)cc1	0	1	-1	-1	nt	nt
O=C(NNC(=S)NC1CCCCC1)c1sc2ccccc2c1Cl	7	0	-3	1	nt	nt
Cc1ccc(S(=O)(=O)N2CCOCC2)cc1C(=O)N(Cc1nnc(-c2ccccc2Cl)o1)C1CC1	1	44*	-3	10	nt	nt	GRK2 confirm 2=-2;FAM quench SP=100
Cn1c(SCC(=O)NCc2ccco2)nnc1-c1cccs1	-2	86*	2	-6	3	100
O=C(NCC(c1cccnc1)N1CCOCC1)NC1CCCCC1 (configuration not stated)	0	0	-1	-5	nt	nt
Cc1cc(C(=O)N2CCc3ccccc32)c2cc(F)ccc2n1	1	76*	-2	-18	2	102
O=C(c1ccc2c(=O)n(CCc3ccccc3)c(=O)[nH]c2c1)N1CCN(c2ccccc2)CC1	2	88*	-3	0	-3	94
COc1ccc(CCN2CC(C(=O)N(C)CCOc3ccccc3)CCC2=O)cc1 (configuration not stated)	1	0	-2	-2	2	96
CN1CCCN(S(=O)(=O)c2cccc(Cl)c2Cl)CC1	-1	0	0	-3	nt	nt
COc1cc(OC)cc(C(=O)NCc2ccc3c(c2)cc(C)n3C)c1	-1	82*	-1	-2	3	98
CN(CC(=O)Nc1ccc(F)cc1)CC(=O)N1CCc2ccccc21	0	nt	-5	nt	nt	nt
CCCCn1c(N)c(N(CCOC)C(=O)c2cccc(-n3cnnn3)c2)c(=O)[nH]c1=O	-2	0	1	-7	nt	nt
COc1ccc(N2CC(C(=O)Nc3ccccc3N3CCCC3)CC2=O)c(OC)c1 (configuration not stated)	0	0	-2	2	nt	nt
O=C(CSc1cn(CCNC(=O)c2ccccc2)c2ccccc12)NCc1ccco1	0	72*	2	17	-3	103
O=C(c1ccc2c(=O)n(CCc3ccccc3)c(=O)[nH]c2c1)N1CCN(c2ccc(F)cc2)CC1	13	0	-3	9	nt	nt
SMILES	NTR1 ag	GRK2 aptamer HTS	MIN6 prolif	Platelet DG rel	GRK2 inh confirm	Aptamer quench SP	others
Cc1nc2cc(NC(=O)c3ccc(S(=O)(=O)N(C)c4ccccc4)cc3)ccc2o1	9	7	-2	-1	nt	nt
O=C(CN(C(=O)CNC(=O)c1ccco1)c1ccc(F)cc1)NC1CCCCC1	0	0	0	-1	nt	nt
COCCNC(=O)C/C(C)=N/NC(=O)C(=O)NC1CCCCC1	0	57*	2	-3	86*	101	Aptamer quench 1=-9.6
COc1ccccc1CN1CC(C(=O)NCc2cccc(Cl)c2)CCC1=O (configuration not stated)	0	0	-3	-3	nt	nt
CCCNc1nc(-c2ccccc2)c(C(=O)OCC)cc1C#N	3	0	-4	8	nt	nt
COC(=O)Cc1c(O)ccn(C2CC2)c1=O	0	75*	0	2	-7	102
O=[N+]([O-])c1ccccc1/C=C/C=N/n1c(-c2cc(-c3ccccc3)n[nH]2)n[nH]c1=S	4	69*	-4	-3	11	99
O=C(Nc1cccc(-c2ccc(N3CCOCC3)nn2)c1)c1ccc(F)cc1F	3	0	-2	21	7	99
CCOc1ccccc1NC(=O)CCS(=O)(=O)c1cccc2nonc12	-1	2	2	nt	nt	nt	GRK2 confirm 2=i;FAM quench SP=107
O=C(CNS(=O)(=O)c1ccc(Cl)c(C(F)(F)F)c1)NC1CCCCCC1	0	43*	0	nt	nt	nt	GRK2 confirm 2=13;FAM quench SP=100
Cc1cc(C)n(-c2nc3c(c(=O)[nH]c(=O)n3C)n2CC(O)COc2ccc(Cl)cc2Cl)n1 (configuration not stated)	2	72*	-3	1	3	96
CCn1c(SC(C)C(=O)O)nc2sc3c(c2c1=O)CCC3 (configuration not stated)	-1	68*	-2	nt	5	100	GRK2 confirm 2=9;FAM quench SP=101
COCCCn1c(SCC(=O)NCc2ccco2)nc2sc3c(c2c1=O)CCC3	-2	3	2	1	nt	nt	GRK2 confirm 2=13;FAM quench SP=100
O=C(NCc1ccc(F)cc1)c1cccc(S(=O)(=O)N2CCOCC2)c1	1	4	0	nt	nt	nt
CC1CCN(C(=O)CSc2nc(C(C)C)nc3c2c(=O)n(C)c(=O)n3C)CC1	6	2	2	-9	nt	nt
CCN(CC)C(=O)CSc1nc2sc3c(c2c(=O)n1CCCOC)CCC3	1	0	-1	1	nt	nt	GRK2 confirm 2=-14;FAM quench SP=100
O=C(Nc1cccc(NC(=O)c2ccco2)c1)c1cccc(Br)c1	0	3	0	4	nt	nt
O=C1Nc2cc(C(F)(F)F)ccc2N2CCCCC12 (configuration not stated)	-1	52*	0	0	nt	nt	GRK2 confirm 2=27;FAM quench SP=94
